Screens from PubChem BioAssay.
BAZ2B block: BAZ2B (human) inhibition; AlphaScreen BAZ2B-H3K14Ac peptide displacement; Potency, µM (highest dose often 114 µM), for the others: at the top dose activity change, negative = inhibition, hits mostly inhibitors; 360,000 tested, 4.4% active; AID 504333; also: % is scaled to controls: 0 for no effect and ±100 for the full control effect; nearly all actives have a fitted effect of over 60% in size
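BAZ2B (50 nM) with biotin-H3(5-23)K14Ac peptide (50 nM) in PBS pH 7.4, 0.01% Tween-20, preformed 30 min, then compound 30 min at room temperature; top concentration 110uM. AlphaScreen streptavidin donor/nickel chelate acceptor beads (10 ug/mL final), 20 min dark, signal read.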
G9a inh: blocks human histone lysine methyltransferase G9a; Q96KQ7; G9a H3K9 monomethylation, AlphaScreen, 2 h; Potency, µM (highest dose often 102 µM), without a hit: at the highest dose activity, negative = inhibition, actives largely listed as inhibitors; 350,000 tested, 8.8% active; also: % is scaled to controls: 0 for no effect and ±100 for the full control effect; nearly all actives have a fitted effect of over 75% in size
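Quantitative HTS format: methyltransferase activity on a biotin-tagged H3K9 peptide is measured by AlphaScreen, using a rabbit anti-monomethyl-H3K9 antibody with streptavidin donor and anti-IgG acceptor beads. Final levels are 20 nM enzyme, 500 nM peptide, 20 uM SAM; 2 h RT.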
JMJD2A Tudor inh: inhibitors of human JMJD2A Tudor domain; O75164; 390,000 tested, 4.4% active; Potency, µM (top dose mostly 114 µM), for the others: at the highest dose activity change, negative = inhibition, actives largely listed as inhibitors; AlphaScreen JMJD2A-Tudor / H3K4me3 peptide binding; also: % is scaled to controls: 0 for no effect and ±100 for the full control effect; nearly all actives have a fitted effect of over 50% in size
L3MBTL1 inh: L3MBTL1 (human) inhibition; Q9Y468; AlphaScreen L3MBTL1–H3K9me1 peptide binding; Potency, µM (highest dose often 57.1 µM), inactives show at the top dose activity, negative = inhibition, most hits filed as inhibitors; 230,000 tested, 0.66% active; AID 485360; also: % is scaled to controls: 0 for no effect and ±100 for the full control effect; nearly all actives have a fitted effect of over 60% in size
Target sequence (Q9Y468 whole entry, looked up): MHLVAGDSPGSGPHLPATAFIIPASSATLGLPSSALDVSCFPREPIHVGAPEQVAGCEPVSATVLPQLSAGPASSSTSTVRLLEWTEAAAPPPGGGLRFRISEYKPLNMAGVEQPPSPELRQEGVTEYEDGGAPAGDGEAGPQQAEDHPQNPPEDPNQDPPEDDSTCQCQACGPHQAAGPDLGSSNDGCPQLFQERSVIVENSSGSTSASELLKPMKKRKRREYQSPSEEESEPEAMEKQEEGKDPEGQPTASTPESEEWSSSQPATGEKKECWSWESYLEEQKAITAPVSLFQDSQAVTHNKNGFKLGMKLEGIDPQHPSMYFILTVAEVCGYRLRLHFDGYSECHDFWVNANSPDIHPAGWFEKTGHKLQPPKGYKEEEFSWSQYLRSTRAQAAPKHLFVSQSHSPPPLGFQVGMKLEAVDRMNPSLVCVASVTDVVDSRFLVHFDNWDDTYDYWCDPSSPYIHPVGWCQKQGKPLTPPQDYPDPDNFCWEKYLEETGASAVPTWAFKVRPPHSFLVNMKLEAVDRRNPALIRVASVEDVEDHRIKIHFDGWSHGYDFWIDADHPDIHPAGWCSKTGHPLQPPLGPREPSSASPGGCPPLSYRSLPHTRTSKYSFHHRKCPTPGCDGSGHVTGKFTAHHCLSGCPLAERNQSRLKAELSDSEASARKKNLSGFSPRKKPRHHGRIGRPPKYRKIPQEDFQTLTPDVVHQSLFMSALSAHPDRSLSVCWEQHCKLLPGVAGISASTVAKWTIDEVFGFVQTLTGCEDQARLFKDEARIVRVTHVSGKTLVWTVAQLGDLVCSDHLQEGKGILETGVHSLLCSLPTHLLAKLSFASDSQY
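L3MBTL1 (50 nM) pre-complexed 30 min with biotinylated H3(1-15)K9me1 peptide (75 nM), then compounds added for 30 min at room temperature; AlphaScreen streptavidin donor/nickel chelate acceptor beads (10 ug/mL final) read after 30 min dark incubation.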
HP1b chromo inh: blocks HP1-beta chromodomain binding to methylated histone tails | P83916 | AlphaScreen HP1-beta / biotin-H3K9me3 peptide binding | Potency, µM (series often up to 114 µM), for the others: at the highest dose activity change, negative = inhibition, actives largely listed as inhibitors | 390,000 tested, 0.56% active | AID 540317; also: nearly all actives have a fitted effect of over 70% in size
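AlphaScreen: HP1-beta (50 nM) preformed 30 min with biotin-H3(1-18)K9me3 peptide (50 nM) in PBS pH 7.4, 0.01% Tween-20. Compound added for 30 min at RT, then streptavidin donor/nickel chelate acceptor beads (10 ug/mL) for 30 min.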
Sfp inh: Sfp phosphopantetheinyl transferase inhibition; Potency, µM, inactives show largest response in the series, negative = inhibition, hits mostly inhibitors; 310,000 tested, 3.5% active; Q9F4F7; AID 1490; Biochemical Sfp PPTase activity, qHTS;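 also: the enzyme is Sfp with the accession as filed and its product quenches rhodamine fluorescence; 0% = enzyme reaction without inhibitor and -100% = no enzyme wells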
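After 15 min at room temperature with compound, 15 nM Sfp received 5 uM rhodamine-CoA plus 12.5 uM BHQ-2-ybbR (50 mM Hepes pH 7.6, 10 mM MgCl2). Rate came from the fluorescence difference over 30 min, ex 525/em 598 nm.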
Starred values were filed as active, the others as inactive; [ ] = dose if it differs, or a comment. Hits are enriched below; roughly 12% of the tested compounds scored in any of these assays. Calls follow the shape of the dose curve; as a rule, active = well fitted curve in the direction sought with a large enough effect; inconclusive = small, poorly fitted or top-dose-only effect, or another doubt; inactive = no such curve, though single readings can be large; an effect the other way counts as inactive or inconclusive. Potency is read from the fitted curve at half-maximal effect.

For CCOC(=O)c1c(NC(=O)C2CCCCC2C(=O)O)sc2c1CCCCC2 (stereo not drawn) the results were BAZ2B block inconclusive, G9a inh -45.0%, JMJD2A Tudor inh -26.8%, L3MBTL1 inh 8.1%[11.4 µM], HP1b chromo inh -1.8% and Sfp inh -5.0%.
CCCCNC(=O)CCC(=O)Nc1ncc(-c2ccc(C)cc2)n1C was read as BAZ2B block inconclusive, G9a inh 3.4%, JMJD2A Tudor inh inconclusive, L3MBTL1 inh -7.7%, HP1b chromo inh 7.6% and Sfp inh 14.4%.
For CCOC(=O)c1cc(-c2ccccc2C)nn1CC1CC(c2cccnc2)=NO1 (stereo not drawn) the results were JMJD2A Tudor inh -14.8%, L3MBTL1 inh 2.4% and HP1b chromo inh 48.6%.
CCOc1ccc(C(=O)Nc2cc3c(cc2N2CCCC2)n(C)c(=O)c(=O)n3C)cc1OCC was read as BAZ2B block -33.1%, G9a inh inconclusive, JMJD2A Tudor inh -12.3% and HP1b chromo inh 25.4%.
`Cc1nc2n(n1)C(c1ccccc1)C1=C(CC(c3ccco3)CC1=O)N2` (stereo not drawn) gave BAZ2B block 17.5%, G9a inh 44.7µM*, JMJD2A Tudor inh -19.4%, L3MBTL1 inh -6.0%, HP1b chromo inh 13.5% and Sfp inh -14.5%.
For Cc1ccccc1OCC(O)CN1CCN(CC(O)COc2ccccc2C)C(C)C1 (stereo not drawn) the results were BAZ2B block 22.4µM*, G9a inh 17.8%[2.33 µM], JMJD2A Tudor inh 2µM*, HP1b chromo inh inconclusive and Sfp inh inconclusive.
Screening c1cn(CCCNC2=NCCCCC2)cn1 returned BAZ2B block 50.1µM*, G9a inh -1.8%, JMJD2A Tudor inh -27.8%, L3MBTL1 inh -7.4%, HP1b chromo inh 27.2% and Sfp inh 2.2%.
Cc1[nH]c2ccccc2c1C1=CC(=O)C=CC1=O was read as JMJD2A Tudor inh 3.16µM* and HP1b chromo inh inconclusive.
Cc1cc(C)cc(NC(=O)Nc2ccc3nc(N4CCN(C)CC4)cc(C)c3c2)c1 was read as BAZ2B block -0.2%[57.1 µM], G9a inh -23.2%[59 µM], JMJD2A Tudor inh -3.6% and HP1b chromo inh 23.5%.
O=C(O)c1ccc(Nc2ncnc3ccccc23)cc1 was read as BAZ2B block -4.6%, G9a inh 11.1%, JMJD2A Tudor inh -28.1%, HP1b chromo inh 12.7% and Sfp inh -4.4%.
CCn1nc(-c2ccc(C)cc2)nc2c(=O)n(C)c(=O)nc1-2 was read as JMJD2A Tudor inh -6.2%[57.1 µM] and HP1b chromo inh 24.9%[57 µM].
`Cc1nc2sc(C(=O)O)c(N)c2c2c1COC(C)(C)C2` gave BAZ2B block 7.3%, G9a inh 3.16µM*, JMJD2A Tudor inh 14.1µM*, L3MBTL1 inh -1.1%, HP1b chromo inh 11.1% and Sfp inh 39.8µM*.
Cc1ccc(Cl)cc1NC(=O)Cn1c(=O)cc(C)c2c(C)nn(C)c21 was read as BAZ2B block -25.2%, G9a inh -2.7%[59 µM], JMJD2A Tudor inh inconclusive and HP1b chromo inh 29.8%.
`O=C(O)CCc1ccc(-c2cccs2)n1NC(=O)c1ccccc1Br` gave BAZ2B block inconclusive, G9a inh -14.2%[59 µM], JMJD2A Tudor inh inconclusive, L3MBTL1 inh -8.8%, HP1b chromo inh 11.7% and Sfp inh inconclusive.
`Cc1ccc(C)c2[nH]c(=O)c(C(c3nnnn3Cc3ccccc3)N3CCc4ccccc4C3)cc12` (stereo not drawn) gave BAZ2B block -22.5%, G9a inh 3.16µM*, JMJD2A Tudor inh -31.9%, HP1b chromo inh 19.4% and Sfp inh inconclusive.
Cc1c(C(=O)N2CCN(Cc3ccccc3)CC2)oc2c1C(=O)CC(C)(C)C2 was read as BAZ2B block 79.4µM*, G9a inh 35.5µM*, JMJD2A Tudor inh -16.6%, HP1b chromo inh 18.3% and Sfp inh -27.9%.
O=S(=O)(NC(=S)NC1CCCCC1)c1ccccc1 was read as BAZ2B block -36.4%, G9a inh 25.1µM*, JMJD2A Tudor inh -17.6%, L3MBTL1 inh 0.4%, HP1b chromo inh 19.3% and Sfp inh inconclusive.
O=C(NCc1cccs1)C1CCN(c2ccc(S(=O)(=O)N3CCOCC3)cc2Cl)CC1 was read as BAZ2B block 1.1%, G9a inh -31.6%[59 µM], JMJD2A Tudor inh -13.9%, L3MBTL1 inh 5.9%, HP1b chromo inh 25.3% and Sfp inh 6.3%.
`CCc1c(O)cc(=O)n(-c2ccccc2)c1-c1ccccc1` gave BAZ2B block 56.2µM*, G9a inh inconclusive, JMJD2A Tudor inh -39.7%, L3MBTL1 inh -9.1%, HP1b chromo inh -6.0% and Sfp inh -4.9%.
For CCc1nnc(NS(=O)(=O)c2ccc(N=CC3=C(O)CC(C)(C)CC3=O)cc2)s1 the results were BAZ2B block 5.3%, G9a inh -44.3%, JMJD2A Tudor inh -11.8%, HP1b chromo inh 49.6% and Sfp inh 7.4%.
Screening Cc1ccc2nc(NC(=O)CNS(=O)(=O)c3ccc(Br)s3)sc2c1 returned BAZ2B block -14.6%, G9a inh inconclusive, JMJD2A Tudor inh 50.1µM*, L3MBTL1 inh 3.0%, HP1b chromo inh 5.8% and Sfp inh 1.3%.
`CCOCCCNC(=O)CCc1nnc2n(CCC(C)C)c(=O)c3ccccc3n12` gave BAZ2B block -8.6%, G9a inh 27.3%, JMJD2A Tudor inh -31.1%, HP1b chromo inh 24.8% and Sfp inh 14.3%.
`COc1ccc(N2CC(NC(=O)/C=C\c3ccccc3)CC2=O)cc1` (stereo not drawn) gave BAZ2B block -1.8%, G9a inh -7.4%[59 µM], JMJD2A Tudor inh -19.8% and HP1b chromo inh 28.5%.
For Cc1cc(C)cc(Cn2ncc3c4sc(C)cc4n(C)c3c2=O)c1 the results were JMJD2A Tudor inh -27.4%.
`Cc1cccc(NC(=O)CNC(=O)Cc2ccc(S(=O)(=O)N3CCOCC3)s2)c1C` gave BAZ2B block -5.8%, G9a inh 1.3%[12.7 µM], JMJD2A Tudor inh -13.9%, L3MBTL1 inh 1.6% and HP1b chromo inh 23.6%.
`CC(C)OC(=O)CSc1nc(N)c(C#N)c(-c2ccco2)c1C#N` gave BAZ2B block -11.1%, G9a inh inconclusive, JMJD2A Tudor inh -12.3%[11.4 µM], L3MBTL1 inh 3.4%, HP1b chromo inh 47.3% and Sfp inh 56.2µM*.
Screening Cc1ccc(-c2onc3ccc(C(=O)O)cc23)cc1 returned BAZ2B block -19.7%, G9a inh 39.8µM*, JMJD2A Tudor inh -20.5%, HP1b chromo inh 28.3% and Sfp inh -8.3%.
CCCCNc1c(-c2cccc(-c3cc(C(C)=O)cs3)c2)nc2ccc(C)cn12 was read as BAZ2B block 35.5µM*, G9a inh -16.2%[2.33 µM], JMJD2A Tudor inh 25.1µM*, L3MBTL1 inh inconclusive and HP1b chromo inh -26.0%.
